Screening results (PubChem BioAssay)
Beta apoptosis: beta cell apoptosis inhibition; 300,000 tested, 0.8% active; INS-1E cytokine-induced death, ATP luminescence, 48 h; percent of positive-control rescue, neutral wells zero; AID 435005; protection from apoptosis, % (concentration not given with the values);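 active means Every replicate reaches about 75%, or at least half do and their mean reaches it too, limit read from the data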;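 further: 0% = cytokine-treated negative control wells and 100% = positive control rescue; higher means more ATP so stronger rescue from cytokine killing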
Gli-Sufu antag: blocks Gli-Sufu signaling in a luciferase reporter | AID 588413 | inhibition, % at 5 µM | 340,000 tested, 0.74% active | Sufu-KO-LIGHT fibroblasts, Gli luciferase reporter luminescence;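 active means inhibition above about 55%, limit read from the data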;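 further: 0% = DMSO-treated cells and 100% = wells with medium but no cells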
697 NFkB inh: lowers PMA/ionomycin-induced NF-kB signal in 697 B cells | 697 B-cell NF-kB luciferase reporter, 16 h | inhibition, % at 4 µM | AID 435022 | 330,000 tested, 0.33% active; in the data active means inhibition above about 35%
Jurkat NFkB inh: inhibitors of the PMA/ionomycin-induced NF-kB reporter in Jurkat cells. PMA/ionomycin-induced NF-kB luciferase reporter, luminescence. 330,000 tested, 0.53% active. inhibition, % at 4 µM; in the data active means inhibition above about 50%
Mdm2-MdmX inh: inhibitors of human Mdm2/MdmX interaction; 330,000 tested, 3% active; SaOS-2 split-luciferase Mdm2/MdmX complementation, luminescence; inhibition, % at 8 µM; O15151+Q00987;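 active means inhibition of at least 50% at 8 µM in the primary screen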
Target sequence (O15151 whole entry, looked up): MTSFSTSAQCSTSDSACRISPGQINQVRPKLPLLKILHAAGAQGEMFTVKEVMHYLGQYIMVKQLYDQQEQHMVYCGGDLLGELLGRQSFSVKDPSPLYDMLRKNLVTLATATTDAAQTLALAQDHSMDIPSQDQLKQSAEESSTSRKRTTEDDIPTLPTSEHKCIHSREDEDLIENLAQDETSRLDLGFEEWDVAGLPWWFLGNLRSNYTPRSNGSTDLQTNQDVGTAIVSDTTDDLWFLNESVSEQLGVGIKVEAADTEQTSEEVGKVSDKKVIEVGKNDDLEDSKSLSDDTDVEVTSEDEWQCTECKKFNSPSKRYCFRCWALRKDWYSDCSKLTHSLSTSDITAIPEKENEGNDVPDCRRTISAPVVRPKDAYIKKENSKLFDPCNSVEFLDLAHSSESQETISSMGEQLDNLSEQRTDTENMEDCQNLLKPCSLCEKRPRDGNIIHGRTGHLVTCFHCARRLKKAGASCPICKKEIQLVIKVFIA
Target sequence (Q00987 whole entry, looked up): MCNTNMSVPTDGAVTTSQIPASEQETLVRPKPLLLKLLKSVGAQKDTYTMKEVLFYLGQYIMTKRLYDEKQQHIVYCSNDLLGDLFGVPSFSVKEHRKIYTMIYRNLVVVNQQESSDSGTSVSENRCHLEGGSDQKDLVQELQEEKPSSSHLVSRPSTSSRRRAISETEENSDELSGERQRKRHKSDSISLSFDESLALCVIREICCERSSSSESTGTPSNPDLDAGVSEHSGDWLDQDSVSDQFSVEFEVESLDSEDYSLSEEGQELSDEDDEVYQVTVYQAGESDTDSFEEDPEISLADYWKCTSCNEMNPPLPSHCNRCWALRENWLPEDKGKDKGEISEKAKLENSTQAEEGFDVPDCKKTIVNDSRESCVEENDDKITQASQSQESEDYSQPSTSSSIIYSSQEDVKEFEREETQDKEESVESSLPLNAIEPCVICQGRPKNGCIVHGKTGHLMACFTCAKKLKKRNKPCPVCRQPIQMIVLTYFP
Mdm2 MdmX conf: human Mdm2/MdmX binding inhibition, confirmed. shares compounds with Mdm2-MdmX inh. luminescent assay. inhibition, % at 8 µM. 10,000 tested, 55% active. AID 489028; in the data active means inhibition above about 40%
Full FLuc ctr: inhibits full-length luciferase, flagging false Mdm2/MdmX hits; 6,200 tested, 77% active; AID 504607; inhibition, % at 8 µM; SaOS-2 full-length luciferase counterscreen, luminescence; shares compounds with Mdm2-MdmX inh;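 active means mean inhibition at 8 µM reaching about 37%, which flags the compound as non-specific, limit read from the data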;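 further: p53-null SaOS-2 cells with luciferase driven by a doxycycline-inducible promoter; compound on cells about two nights before reading with doxycycline added after day one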
Active calls of the source: *; x = no result shown. Shown are actives, neighbours in structure and some others; about 4% of the full set was active somewhere.

SMILES	Beta apoptosis	Gli-Sufu antag	697 NFkB inh	Jurkat NFkB inh	Mdm2-MdmX inh	Mdm2 MdmX conf	Full FLuc ctr
CC(NCCC(c1ccccc1)c1ccccc1)c1ccccc1 (centres undefined)	18.7	6.1	-8.0	0.5	58.1*	15.9	x
Clc1ccc(-c2nc(C3CCCCC3)no2)cc1	x	-87.0	-75.4	-65.9	-8.5	x	x
COc1cccc(-n2nnnc2S(C)(=O)=O)c1	-67.9	-0.1	-26.5	28.7	78.7*	100.2*	3.9
Cc1nc(C(=O)NCCC(C)C)sc1C1(C)CC(c2ccccc2)=NO1 (centres undefined)	1.8	9.1	6.4	19.9	-18.2	x	x
CSc1ccc(S(=O)(=O)NCC(=O)OCC(=O)NCc2cccs2)cc1[N+](=O)[O-]	1.4	1.1	24.5	2.1	24.0	x	x
Cc1nn(-c2ccc(F)cc2)c(Cl)c1/C=C1\C(=O)Nc2ccccc21	-4.7	4.9	-113.0	37.4	59.2*	61.8*	67.9*
Cc1ccc(NCc2ccc(O)c3ncccc23)cc1C	3.6	-7.3	-42.1	24.7	77.5*	63.9*	48.3*
COC(=O)[C@@]1(Cc2ccc(OC)cc2)[C@@H]2[C@@H](CC(=O)[C@H]2CC(=O)C(=O)N(C)C)CN1C(=O)c1ccccc1	-5.8	-23.2	14.3	4.7	8.9	x	x
CC(C)(C)c1ccc(NC(=O)N2CCCN(c3c(Cl)cncc3Cl)CC2)cc1	2.8	-0.1	-88.5	2.2	37.4	x	x
CCc1noc(C)c1C(=O)N1CC(C)SC1=Nc1ccc(Cl)cc1 (centres undefined)	-4.9	10.0	-40.1	-5.9	-8.3	x	x
O=C(CCN1C(=O)/C(=C/c2ccccc2F)SC1=S)NCCc1ccc(O)cc1	x	0.1	-4.3	9.5	71.4*	53.0*	33.0
COc1ccc(NC(=O)COC(=O)c2ccc(OCc3ccccc3Cl)c(OC)c2)c(OC)c1	-3.2	-9.1	-7.0	11.7	61.2*	15.6	x
CCc1cc(C(=O)c2ccc(Br)cc2)c(NC(=O)CN(CC)CC)s1	8.3	-3.9	-32.2	-6.6	20.3	x	x
CNC[C@H]1Oc2c(NC(=O)c3ccc(-c4nccs4)cc3)cccc2C(=O)N([C@@H](C)CO)C[C@@H]1C	-9.2	-1.8	6.3	8.4	13.0	x	x
CCN1CCCC1CNC(=O)c1ccc2c(c1)NC(=O)/C(=C\c1ccc(OC)c(OC)c1)S2 (centres undefined)	-11.1	12.7	-19.1	-49.9	52.5*	18.6	x
CC(/C=C(\NC(=O)c1ccccc1)C(=O)N=Nc1c(O)[nH]c2ccc(C)cc12)=C\c1ccccc1	34.0	28.3	26.1	37.3	64.3*	46.7*	81.9*
O=C(NCC1CCCO1)C(=Cc1cccc([N+](=O)[O-])c1)C(=O)NCC1CCCO1 (centres undefined)	-22.8	-2.6	24.4	-1.3	64.6*	34.9	45.5*
COc1ccc(CNC(=O)c2ccc(-c3ccccc3)cc2)cc1	-3.5	8.7	-31.0	-26.3	-43.4	x	x
C/C(=C\CNc1ncnc2nc[nH]c12)CO	-2.8	-9.0	22.7	17.9	44.9	x	x
CCc1ccc(N(CC)C(=O)c2ccc3c(Cl)c4c(nc3c2)CCC4)cc1	8.8	-19.7	1.3	-4.8	56.2*	31.6	x
COc1cc(S(=O)(=O)Nc2ccccc2)ccc1N=Cc1c(C)[nH]n(-c2ccc(C)cc2)c1=O	17.3	x	-31.1	6.1	67.3*	20.9	x
COc1ccc(/C=C/C(=O)Nc2sc(Cc3ccccc3)c(C)c2C(N)=O)cc1	1.8	-27.3	-10.6	-25.4	63.9*	34.2	114.5*
Cn1c(=O)c2[nH]c(N3CCN(c4ccccc4)CC3)nc2n(C)c1=O	-4.5	-22.5	13.4	9.4	67.4*	39.2	67.0*
CCC(C)c1ccccc1N1CC(C(=O)N2CCN(S(=O)(=O)c3ccccc3Br)CC2)CC1=O (centres undefined)	6.4	1.0	1.6	28.3	14.2	x	x
Cc1ccc(NC(=O)CCc2c[nH]c3ccccc23)nc1	x	-35.6	-223.3	41.4	83.4*	73.0*	51.5*
SMILES	Beta apoptosis	Gli-Sufu antag	697 NFkB inh	Jurkat NFkB inh	Mdm2-MdmX inh	Mdm2 MdmX conf	Full FLuc ctr
COc1cccc(/C=N/N2CCN(c3ccncc3S(=O)(=O)N3CCCCC3)CC2)c1	1.2	4.8	13.1	-0.8	25.2	x	x
CC(=O)c1nn(-c2cccc(Br)c2)cc1C(=O)c1ccc2ccccc2c1	9.4	1.2	0.0	2.6	63.2*	30.0	x
CCn1c(=O)cc(SCC(=O)Nc2ccc(C)cn2)c2ccccc21	51.7	-217.9	15.7	15.5	100.4*	69.5*	143.1*
CC(Sc1nnc(-c2ccccc2F)o1)C(=O)Nc1ccc(N2CCOCC2)cc1 (centres undefined)	x	-17.5	-7.7	-14.9	-27.9	x	x
COc1ccc(OCCn2c(NC(=O)c3ccco3)nc3ccccc32)cc1	16.5	-11.3	-5.5	3.0	56.5*	10.8	x
O=C(O)/C=C\C(=O)Nc1ccccc1C(=O)N1CCC(O)(c2ccc(Cl)cc2)CC1	x	-15.6	x	x	x	x	x
O=C1N/C(=N/N=C/c2ccccc2O)SC1Cc1ccc(F)cc1 (centres undefined)	87.4*	-3.0	-9.0	10.5	70.7*	53.3*	9.6
O=S(=O)(c1cccs1)N1CCN(c2ccnc3cc(Cl)ccc23)CC1	x	5.0	8.2	23.8	57.4*	22.7	x
CC1CCN(c2c(NCC3CCC(C(=O)NCc4ccc(F)cc4)CC3)c(=O)c2=O)CC1 (centres undefined)	-1.5	2.1	18.8	0.7	13.7	x	x
COc1cccc(CNC(=O)c2ccc(NC(=O)CC3SC(N4CCCC4)=NC3=O)cc2)c1 (centres undefined)	2.2	-8.1	15.7	-0.5	-3.0	x	x
CCOc1ccc(NC2CCCCC2NS(=O)(=O)c2ccccc2)cc1 (centres undefined)	-1.5	5.0	17.2	4.8	10.0	x	x
CCOc1cc(N2CCOCC2)c(OCC)cc1NC(=O)[C@H](C)NC(=O)c1ccco1	-5.9	-8.2	3.0	-3.2	-13.3	x	x
N=c1n(CCO)c2ccccc2n1CCOc1ccc(Cl)cc1Cl	9.7	8.6	-33.0	20.2	97.4*	41.9*	25.4
O=C1C=C(c2ccc3ccccc3c2)C[C@@H](c2ccc(F)cc2)C1	2.7	-23.6	-13.9	-4.8	52.0*	-6.2	x
Cc1ccc2c(C)nc(Nc3nc(CSc4nc5ccccc5[nH]4)cc(=O)[nH]3)nc2c1	90.1*	22.6	-27.6	36.7	59.4*	57.9*	32.5
COc1ccc(N2CCN(C(=O)Cn3ncc4c([nH]c5ccccc54)c3=O)CC2)cc1	-1.8	1.1	11.1	-1.0	50.1*	15.8	x
COc1ccc(CNc2cccc3[nH]c(C(F)(F)F)nc23)cc1	x	-4.4	2.9	-15.2	19.8	x	x
Cc1cnc(NC(=O)c2cc(S(=O)(=O)N(C)C)ccc2N2CCCC2)s1	-34.9	36.9	5.9	-22.9	53.4*	31.9	50.2*
Cc1ccc(S(=O)(=O)Nc2cccc3c2O[C@H](CN(C)Cc2ccc(-c4ccccc4)cc2)[C@@H](C)CN([C@H](C)CO)C3=O)cc1	-10.8	-2.5	1.2	-1.5	53.4*	16.7	x
COc1ccc2c(c1)C(=O)C(=O)N2CC1COc2ccccc2O1 (centres undefined)	-1.8	43.9	0.2	10.4	54.2*	24.9	x
CCOc1ccc(Oc2nc(NCC(C)C)nc(OC)n2)nn1	-1.5	3.3	14.7	6.2	21.8	x	x
